Here are results for 40 compounds from PubChem BioAssay (NCI).

SMILES strings stand for the structures. About 83,000 compounds went through this panel and 20% of them were active in at least one assay; those are over-represented in the sample as a whole.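 Note: values are percent growth. 100 is the growth of untreated cells, values between 100 and 0 indicate rising inhibition; between -100 and 0 indicates cell death.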 Values without a mark were called inactive. The source made the active and inactive calls. Rule for the calls: active = growth percent below 10; inactive = the rest.

The first experiment relates to OVCAR-8 ovarian. Description: NCI-60 one-dose screen, 48 h (100 = growth as untreated, 0 = no growth, -100 = all killed). To be noted: 10 µM unless noted.
Regarding `CCCCc1nc2c(N)nc3ccccc3c2n1Cc1cccc(CN)c1`, the growth is 63.9%.
Consider `CCCCCCCCCCCC(=O)NC(C)(C)C(=O)N1CCCC1C(=O)NC(C)(C)C(=O)NC(C)(C)C(=O)N1CCCC1C(=O)NC(C)(C)C(=O)NC(C)(C)C(=O)N1CCCC1C(=O)NC(C)C(=O)NCCC(=O)NC(C)C(=O)NC(C)(C)C(=O)NC(C)(C)C(=O)NC(C)(C)C(=O)NCCC(=O)NC(C)(C)C(=O)NC(C)(C)C(=O)NC(C)(C)C(=O)NC(C)C(=O)NCCC(=O)O` (configuration not stated), for which the growth was -93.4% (active).
As to `NS(=O)(=O)c1ccc(Nc2nc(N/N=C/c3ccc4c(c3)OCO4)nc(Nc3ccccc3)n2)cc1`, the growth is 49.7%.
Same read-out and setting: the figure for `O=[N+]([O-])c1ccc(NC(=S)NNC(=S)Nc2ccc(Br)cc2)cc1` is 98.6%.
For the compound `Cc1cc(=O)[nH]c(O)c1C#N`, the growth is 102%.
On the same count and under the same terms, the figure for `Cc1ccc(OCc2occc2C(=O)N2CCOCC2)cc1` is 113%; for `O=C1C(SCc2ccccc2)=C(Cl)CN1c1ccccc1` it is 101%; for `COc1ccc(C2C(C#N)=C(/N=C/c3ccc(Cl)cc3)Oc3c2sc2c(C)cccc32)cc1` (configuration not stated) it is 23.4%.
As for `CN(C)CCNc1ccc2ncc(C#Cc3cncc(C(=O)Nc4ccc(CN5CCN(C)CC5)c(C(F)(F)F)c4)c3)n2n1`, the growth is 1.03% (active).
Take `CN1CCC[C@]2(C)[C@H]3CC[C@@H]4[C@@H]5[C@H]6OC[C@@]5(CCC6(C)C)CC[C@@]4(C)[C@]3(C)CC[C@H]2C1(C)C`: the growth is 22.3%.
Same read-out and setting: the figure for `COc1ccccc1/C=C/C(=O)c1nnn(-c2ccc(F)cc2)c1C` is 44.9%; for `CC(C)[C@H]1c2[nH]c3ccccc3c2C[C@H]2C(=O)N(CCCCCCC(=O)NO)CC(=O)N12` it is 60.8%; for `COC(=O)CCCNCCCn1ccc2cc(NCc3cccc(-c4ccccc4)c3C)ccc21` it is 85.2%.
Regarding `C=C(C=O)[C@@H]1CC[C@]2(C(=O)O)CC[C@]3(C)C(CC[C@@H]4[C@@](C)(CCC#N)[C@H](C(=C)C=O)CC[C@]43C)[C@@H]12` (some centres not stated), the growth was -9.95% (active).
Still for that read-out and setting: in the case of `CC1(C)CC[C@]23CC[C@]4(C)[C@H](CC[C@@H]5[C@@]6(C)CC[C@H](NCO)C(C)(C)[C@@H]6CC[C@]54C)[C@H]2[C@H]1OC3` it was 96.1%; in that of `O=C1/C(=C/C=C/c2ccco2)SC(=S)N1Cc1ccccc1`, 100%.
As for `COc1ccc(/C=N/NC(=O)c2c(N)nn(C)c2Nc2ccccc2)cc1Oc1ccccc1`, the growth was 87.7%.
The same measure, in the same setting: in the case of `Cc1[nH]c(C(=O)Nc2ccc(S(=O)(=O)N3CCCCC3)cc2OCCOCCOCCOCCOCCOCCOCCOCCOCCOc2cc(S(=O)(=O)N3CCCCC3)ccc2NC(=O)c2[nH]c(C)c3c2CCCCC3=O)c2c1C(=O)CCCC2` it was 13.6%; in that of `COc1ccc(C(=NNS(=O)(=O)c2ccc(C)cc2)c2ccccc2)cc1OC`, 97.5%.
On to `CNC(=O)c1cc(Oc2ccc3c(c2)sc2nc(-c4ccc(N(C)C)cc4)cn23)ccn1`, for which the growth is 14%.
For the compound `CN1CCN(Cc2ccc(/C=N/Nc3ccnc4cc(Cl)ccc34)cc2)CC1`, the growth was 80.1%.
The same measure, in the same setting: the figure for `O=C1Nc2ccccc2/C1=N\c1nnc(-c2ccccc2)o1` is 102%; for `COc1ccc2c(c1)C=CC1(O2)Oc2ccc(OC)cc2C=C1C` (configuration not stated) it is 17.5%.
As to `Cn1cc(-c2nn3cc(-c4ccncc4)nc3s2)c2cc(Br)ccc21`, the growth is 28.8%.
With `C#Cc1nc(/C=C/CCCCCCC(=O)NO)cs1`, the growth is 31.8%.
The same measure, in the same setting: the figure for `CC[C@]12CC(C(=O)OC)=C3Nc4ccccc4[C@@]34CCN(C14)[C@@H]1c3cc4c(cc3O[C@@H]1[C@H]2O)NC1=C(C(=O)OC)C[C@@]2(CC)C3N(CC[C@@]143)C[C@H]1O[C@H]12` (some centres not stated) is 24.4%.
In the case of `O=C(CCCCCCN1CC(=O)N2[C@@H](C3CC3)c3[nH]c4ccccc4c3C[C@H]2C1=O)NO`, the growth is 37.5%.

The next experiment deals with OVCAR-5 ovarian. Described as above. The settings on record: 10 µM unless noted.
`Nc1cc(C(=O)N/N=C\c2ccc(OC(F)F)c(OC3CCCC3)c2)nn1CC(O)c1ccccc1` (configuration not stated): the growth is 108%.
On the same count and under the same terms, in the case of `Clc1ccc2[nH]cc(-c3nn4cc(-c5ccncc5)nc4s3)c2c1` it was 98.8%; in that of `CN1CC[C@@H]2[C@@]3(C)CC[C@H](O)C(C)(C)[C@@H]3CC[C@@]2(C)[C@]2(C)CC[C@@]3(CO)CCC(C)(C)C[C@@H]3C12` (some centres not stated), 91.7%.
In the case of `Brc1cc(-c2cc(-c3ccc4c(c3)OCCO4)[nH]n2)cs1`, the growth was 75.8%.
The same measure, in the same setting: in the case of `NS(=O)(=O)c1ccc(Nc2nc(Nc3ccccc3)nc(N3N=C(c4ccc(Cl)cc4)CC3c3ccc(Cl)cc3)n2)cc1` (configuration not stated) it was 43.2%; in that of `O=C(N/N=C\c1ccc([N+](=O)[O-])cc1)c1ccc2nc(-c3ccc(Br)cc3)[nH]c2c1`, 44.8%.
Same read-out and setting: in the case of `O=C(/C=C/c1cccc(C(F)(F)F)c1)Nc1cccc(C(F)(F)F)c1` it was 95.4%.
Consider `Brc1cccc(-c2cc(-c3ccc4c(c3)OC=CO4)[nH]n2)c1`, for which the growth is 71.5%.
As to `CCc1cc2c(cc1Cl)nc1c(=O)[nH]c(=O)nc-1n2CCOCC(C)C`, the growth is 120%.
Same read-out and setting: in the case of `CCCCSC1=C(Cl)CN(c2ccccc2)C1=O` it was 98.8%; in that of `Brc1ccc(-c2cc(-c3ccc4c(c3)OC=CO4)n[nH]2)s1`, 105%; in that of `O=c1c2cc(-c3ccc(F)cc3F)ccc2n(Nc2ccccc2)c(=O)n1-c1cccc(C(F)(F)F)c1`, 79.3%.
For the compound `CN1CCN(CCCCCC(=O)Nc2nc(-c3cccc(NS(=O)(=O)c4cccc5c(N(C)C)cccc45)c3)cs2)CC1`, the growth is 91.6%.
As to `CCCCc1nc2c(N)nc3ccccc3c2n1Cc1cccc(CN)c1`, the growth is 109%.
On the same count and under the same terms, in the case of `CCCCCCCCCCCC(=O)NC(C)(C)C(=O)N1CCCC1C(=O)NC(C)(C)C(=O)NC(C)(C)C(=O)N1CCCC1C(=O)NC(C)(C)C(=O)NC(C)(C)C(=O)N1CCCC1C(=O)NC(C)C(=O)NCCC(=O)NC(C)C(=O)NC(C)(C)C(=O)NC(C)(C)C(=O)NC(C)(C)C(=O)NCCC(=O)NC(C)(C)C(=O)NC(C)(C)C(=O)NC(C)(C)C(=O)NC(C)C(=O)NCCC(=O)O` (configuration not stated) it was -95.4% (active); in that of `NS(=O)(=O)c1ccc(Nc2nc(N/N=C/c3ccc4c(c3)OCO4)nc(Nc3ccccc3)n2)cc1`, 90.8%.
On to `O=[N+]([O-])c1ccc(NC(=S)NNC(=S)Nc2ccc(Br)cc2)cc1`, for which the growth was 91.4%.
In the case of `Cc1cc(=O)[nH]c(O)c1C#N`, the growth is 97.2%.
On the same count and under the same terms, the figure for `Cc1ccc(OCc2occc2C(=O)N2CCOCC2)cc1` is 102%.
The same measure, in the same setting: the figure for `O=C1C(SCc2ccccc2)=C(Cl)CN1c1ccccc1` is 97.5%.
Still for that read-out and setting: in the case of `COc1ccc(C2C(C#N)=C(/N=C/c3ccc(Cl)cc3)Oc3c2sc2c(C)cccc32)cc1` (configuration not stated) it was 34.9%; in that of `CN(C)CCNc1ccc2ncc(C#Cc3cncc(C(=O)Nc4ccc(CN5CCN(C)CC5)c(C(F)(F)F)c4)c3)n2n1`, 11.4%.
Regarding `CN1CCC[C@]2(C)[C@H]3CC[C@@H]4[C@@H]5[C@H]6OC[C@@]5(CCC6(C)C)CC[C@@]4(C)[C@]3(C)CC[C@H]2C1(C)C`, the growth is 103%.
For `COc1ccccc1/C=C/C(=O)c1nnn(-c2ccc(F)cc2)c1C`, the growth is 89.5%.
Same read-out and setting: the figure for `CC(C)[C@H]1c2[nH]c3ccccc3c2C[C@H]2C(=O)N(CCCCCCC(=O)NO)CC(=O)N12` is 81.5%.
In the case of `COC(=O)CCCNCCCn1ccc2cc(NCc3cccc(-c4ccccc4)c3C)ccc21`, the growth is 85.4%.
Take `C=C(C=O)[C@@H]1CC[C@]2(C(=O)O)CC[C@]3(C)C(CC[C@@H]4[C@@](C)(CCC#N)[C@H](C(=C)C=O)CC[C@]43C)[C@@H]12` (some centres not stated): the growth is 127%.
The same measure, in the same setting: the figure for `CC1(C)CC[C@]23CC[C@]4(C)[C@H](CC[C@@H]5[C@@]6(C)CC[C@H](NCO)C(C)(C)[C@@H]6CC[C@]54C)[C@H]2[C@H]1OC3` is 60.4%; for `O=C1/C(=C/C=C/c2ccco2)SC(=S)N1Cc1ccccc1` it is 105%; for `COc1ccc(/C=N/NC(=O)c2c(N)nn(C)c2Nc2ccccc2)cc1Oc1ccccc1` it is 92.4%.
`Cc1[nH]c(C(=O)Nc2ccc(S(=O)(=O)N3CCCCC3)cc2OCCOCCOCCOCCOCCOCCOCCOCCOCCOc2cc(S(=O)(=O)N3CCCCC3)ccc2NC(=O)c2[nH]c(C)c3c2CCCCC3=O)c2c1C(=O)CCCC2`: the growth was 48.6%.
Same read-out and setting: in the case of `COc1ccc(C(=NNS(=O)(=O)c2ccc(C)cc2)c2ccccc2)cc1OC` it was 103%; in that of `CNC(=O)c1cc(Oc2ccc3c(c2)sc2nc(-c4ccc(N(C)C)cc4)cn23)ccn1`, 39.4%.
For the compound `CN1CCN(Cc2ccc(/C=N/Nc3ccnc4cc(Cl)ccc34)cc2)CC1`, the growth was 102%.
The same measure, in the same setting: the figure for `O=C1Nc2ccccc2/C1=N\c1nnc(-c2ccccc2)o1` is 106%; for `COc1ccc2c(c1)C=CC1(O2)Oc2ccc(OC)cc2C=C1C` (configuration not stated) it is 29.7%.
On the same count and under the same terms, in the case of `Cn1cc(-c2nn3cc(-c4ccncc4)nc3s2)c2cc(Br)ccc21` it was 73.8%.
Take `C#Cc1nc(/C=C/CCCCCCC(=O)NO)cs1`: the growth was 59.3%.
The same measure, in the same setting: in the case of `CC[C@]12CC(C(=O)OC)=C3Nc4ccccc4[C@@]34CCN(C14)[C@@H]1c3cc4c(cc3O[C@@H]1[C@H]2O)NC1=C(C(=O)OC)C[C@@]2(CC)C3N(CC[C@@]143)C[C@H]1O[C@H]12` (some centres not stated) it was 38.6%.
Still for that read-out and setting: in the case of `O=C(CCCCCCN1CC(=O)N2[C@@H](C3CC3)c3[nH]c4ccccc4c3C[C@H]2C1=O)NO` it was 71.8%.
